Reference: PubChem BioAssay (NCATS)
Records with an inconclusive call do not appear. Values without a mark were called inactive. The source made the active and inactive calls. Calls come from the whole dose curve; as a rule, active = well fitted cell-killing curve with a large enough effect; inconclusive = small, poorly fitted or top-dose-only effect; inactive = flat fitted curve, though single readings scatter.

Test: qHTS of pediatric cancer cell lines to identify multiple opportunities for drug repurposing: Primary screen for RD cells (AID 1347104); note: nearly all actives have a fitted effect of over 55% in size
Conditions: RD rhabdomyosarcoma viability, CellTiter-Glo luminescence, 48 h; series mostly up to 46 µM; activity change, negative = cytotoxic: at the top concentration
Text: Drug repurposing or repositioning has been offered as a strategy for drug development in oncology programs. This approach has special potential for childhood cancers and other rare or orphan diseases, where the expected return on new drug development has been a disincentive to pharmaceuticals. […] In this project we exploit the poly-pharmacology of drugs to discover new indications via phenotypic screening of a panel of 19 well-characterized cell lines derived from solid tumors seen in children and adolescents. The goal is to identify approved drugs with previously unrecognized anticancer properties that has the potential to reveal new mechanisms and biological processes involved in carcinogenesis or drug resistance. We employed a titration-based paradigm (quantitative high-throughput screening or qHTS), where all compounds were tested at multiple concentrations for their effect on cell viability. Concentration-response curves (CRCs) were derived directly from the primary screen, and both potency and efficacy values were used to identify compounds with robust bioactivity profiles. We screened the NIH Chemical Genomics Center (NCGC) Pharmaceutical Collection (NPC) and Mechanism Interrogation Plate (MIPE) small molecule collections of approved and investigational compounds against these cell lines; and measured metabolically active cells after 48 hours of compound treatment as a proxy for cell viability. […] Assay Submitter: Nathalia J. Martinez, National Center for Advancing Translational Sciences, National Institutes of Health, Rockville, MD, USA; email: natalia.martinez@nih.gov Shen, M et al. Quantitative high-throughput phenotypic screening of pediatric cancer cell lines identifies multiple opportunities for drug repurposing. Oncotarget 2017 Dec 19;9(4):4758-4772. PMID 29435139.
The cells were obtained from University of North Carolina (UNC), Pediatric Preclinical Testing Program (PPT), and Coriell Institute (CI). qHTS cell viability assay: Cells were assayed in growth media at a density of 500-1,000 cells/well. Five microliters of cells were dispensed into 1,536-well, white, solid-bottom, TC-treated plates (Greiner Bio One) using a multidrop dispenser and incubated at 37 degrees C, 5% CO2, under a humidified atmosphere for 5 hours. Twenty-three nanoliters of compounds and controls (neutral control DMSO or positive control bortezomib at final concentration of 2.3 µM) were subsequently transferred by Kalypsys pintool. For primary screens, the MIPE collection was tested at 11-point dilutions (final concentrations range from 0.78 nM to 46 µM) and the NPC collection at 8-point dilutions (final concentrations range from 0.59 nM to 46 µM). Compounds tested in follow-up screens were assayed at 11-point dilutions. Cells were incubated for 48 hours, followed by addition of 3 µL of CellTiter-Glo (Promega). After a 15 min incubation at room temperature, samples were analyzed for luminescence intensity using a ViewLux High-throughput CCD imager equipped with clear filters.
Potency is the fitted concentration of half-maximal effect.

Going from `C/C(=N\O)c1ccc(OCC(=O)N2CCCCC2)cc1` to `CC(=O)SCC(CC(=O)c1ccc(C)cc1)C(=O)O` (stereo not given), the “activity change, negative = cytotoxic” value rises from 1.91% to 12.6%.

Compared with `Cc1nc2ccccc2n1Cc1ccc(Cl)cc1`, `Clc1ccccc1-c1nc(-c2ccncc2)no1` is higher in “activity change, negative = cytotoxic” value: -11.3% for the first, -1.93% for the second.

First: O=C(O)c1cc(O)c(O)c(O)c1
Second: Nc1ccc(O)c(C(=O)O)c1
The “activity change, negative = cytotoxic” value of the first is lower: -0.805% for the first, 3.96% for the second.

Going from `CNC(=O)c1c(I)c(NC(=O)CCCCC(=O)Nc2c(I)c(C(=O)O)c(I)c(C(=O)NC)c2I)c(I)c(C(=O)O)c1I` to `Cc1c(C(=O)O)c(O)cc2c1C(=O)c1c(O)c([C@@H]3O[C@H](CO)[C@@H](O)[C@H](O)[C@H]3O)c(O)c(O)c1C2=O`, the “activity change, negative = cytotoxic” value falls from -6.09% to -24.5%.

Compared with `C#CC1(O)CC[C@H]2[C@@H]3CCC4=CCCC[C@@H]4[C@H]3CC[C@@]21C` (stereo not given in full), `COc1ccnc2c1CCCCC2S(=O)c1nc2ccccc2[nH]1` (stereo not given) is higher in “activity change, negative = cytotoxic” value: -27.5% for the first, 15.6% for the second.

Compared with `CC(N)C(=O)OC(C)(C)Cc1ccc(Cl)cc1` (stereo not given), `CC(C(=O)O)c1ccc2c(c1)[nH]c1ccc(Cl)cc12` (stereo not given) is lower in “activity change, negative = cytotoxic” value: -7.77% for the first, -8.63% for the second.

First: C=CCCCCCCCCC(=O)O
Second: CCCCCCCCCCCCOCCO
The “activity change, negative = cytotoxic” value of the first is lower: 0.346% for the first, 6.65% for the second.

Going from `Cc1c(N)c(=O)n(-c2ccccc2)n1C` to `CC1(C)S[C@@H]2[C@H](NC(=O)[C@H](N)c3ccccc3)C(=O)N2[C@H]1C(=O)O`, the “activity change, negative = cytotoxic” value rises from -5.46% to 21.1%.

Compared with `O=C(OCc1ccccc1)c1ccccc1`, `O=C(Nc1ccc(C(=O)O)c(O)c1)c1ccccc1` is lower in “activity change, negative = cytotoxic” value: 8.46% for the first, 7.63% for the second.

First: CO[C@@]1(NC(=O)Cc2cccs2)C(=O)N2C(C(=O)O)=C(COC(N)=O)CS[C@@H]21
Second: CN(C)CCn1nnnc1SCC1=C(C(=O)O)N2C(=O)[C@@H](NC(=O)Cc3csc(N)n3)[C@H]2SC1
The “activity change, negative = cytotoxic” value of the first is higher: 17.2% for the first, 14.9% for the second.

First: Nc1c(CC(=O)O)cccc1C(=O)c1ccc(Br)cc1
Second: O=C(O)c1ccccc1Nc1cccc(C(F)(F)F)c1
The “activity change, negative = cytotoxic” value of the first is lower: 9.01% for the first, 10.2% for the second.

Compared with `COc1ccc(-c2cc(=S)ss2)cc1`, `CCOc1ccc2nc(S(N)(=O)=O)sc2c1` is lower in “activity change, negative = cytotoxic” value: -10.3% for the first, -13.9% for the second.

Compared with `O=C(CCN1CCN(CCO)CC1)N1c2ccccc2Sc2ccc(C(F)(F)F)cc21`, `Cc1c(Nc2ncccc2C(=O)O)cccc1C(F)(F)F` is higher in “activity change, negative = cytotoxic” value: -13.2% for the first, 1.74% for the second.

Going from `CCC1C(=O)OCC1Cc1cncn1C` (stereo not given) to `C[N+]1(C)[C@@H]2CC(OC(=O)[C@H](CO)c3ccccc3)C[C@H]1[C@@H]1O[C@@H]12` (stereo not given in full), the “activity change, negative = cytotoxic” value rises from 5.07% to 5.56%.

Compared with `N=C(N)N`, `CC(C)(C)c1nnc(NS(=O)(=O)c2ccc(N)cc2)s1` is lower in “activity change, negative = cytotoxic” value: 10.3% for the first, 1.54% for the second.

With `O=C(O)/C=C\C(=O)O` the “activity change, negative = cytotoxic” value was 14.5%.

First: Nc1ccc(O)c([N+](=O)[O-])c1
Second: Nc1nc2ccc([N+](=O)[O-])cc2s1
The “activity change, negative = cytotoxic” value of the first is higher: -15.9% [at 92.7 µM] for the first, -23.3% [at 92.7 µM] for the second.

First: NCCO
Second: CN(C)c1ccc(N=NS(=O)(=O)O)cc1
The “activity change, negative = cytotoxic” value of the first is lower: 12% [at 92.7 µM] for the first, 12.5% [at 92.7 µM] for the second.

For `N=C1N=C(N)c2cc3ccccc3cc21`, the Potency was 34.4 µM (active).
For `COC(=O)c1nc(Cl)c(Cl)nc1N`, the Potency was 5.96 µM (active).
For `CN(C)c1ccc(C(=C2C=CC(=[N+](C)C)C=C2)c2ccccc2)cc1`, the Potency was 0.0596 µM (active).
For `Oc1c(Br)cc(Br)c2cccnc12`, the Potency was 23.7 µM (active).
With `Cc1ccc2c(n1)Oc1ccc(C(C)C(=O)OCC(=O)N(C)C)cc1C2` (stereo not given) the Potency was “inactive”.
